Measured values as given in PubChem BioAssay AID1159580 (chemical genetic matrix, 2015).
The campaign covered roughly 5,500 compounds. About 2,000 (36%) were called active. About 18% were inconclusive and are not listed. Rule as the data show it: active = normalized growth mostly below about 0.91 (no sharp cut-off); inconclusive = no clear call, values can overlap the other calls; inactive = mostly above about 0.92. Some of the results follow.

Assay: chemical genetic growth profiling, strain panel (AID 1159580);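 also: tested at 20 µM; growth read once vehicle control cultures reached saturation at 30 °C; 1 = growth at the plate median or of vehicle wells; lower values mean less growth of the strain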
Conditions: S. cerevisiae deletion strains, growth OD

Measured: normalized growth

COc1ccc(CN(CCN(C)C)c2ncccn2)cc1
inactive: locus YAL021C, strain ccr4, hits give low values 1.01 | locus YAL026C, strain drs2, hits give low values 1.04 | locus YAL030W, strain snc1, hits give low values 0.997 | locus YBL061C, strain skt5, hits give low values 1.01 | locus YBR009C, strain hhf1, hits give low values 1.01 | locus YBR023C, strain chs3, hits give low values 1.01 | locus YBR171W, strain sec66, hits give low values 1.01 | locus YBR231C, strain swc5, hits give low values 1.04 | locus YBR279W, strain paf1, hits give low values 1.01 | locus YCL011C, strain gbp2, hits give low values 1.01 | locus YCL016C, strain dcc1, hits give low values 1.01 | locus YCL061C, strain MRC1, hits give low values 1.02 | locus YCL069W, strain vba3, hits give low values 1.01 | locus YCR088W, strain abp1, hits give low values 1.01 | locus YDL005C, strain med2, hits give low values 1.01 | locus YDL040C, strain nat1, hits give low values 1.02 | locus YDR001C, strain nth1, hits give low values 1.02 | locus YDR069C, strain doa4, hits give low values 1 | locus YDR137W, strain rgp1, hits give low values 1.01 | locus YDR159W, strain sac3, hits give low values 0.992 | locus YDR195W, strain ref2 1 | locus YDR297W, strain sur2, hits give low values 1.02 | locus YDR334W, strain swr1, hits give low values 0.998 | locus YDR335W, strain msn5, hits give low values 1.01 | locus YDR392W, strain spt3, hits give low values 1.03 | locus YEL003W, strain gim4, hits give low values 1.01 | locus YEL037C, strain rad23, hits give low values 1.01 | locus YEL061C, strain CIN8 (second series), hits give low values 1 | locus YER015W, strain faa2, hits give low values 1.02 | locus YER016W, strain bim1, hits give low values 1.02 | locus YER111C, strain swi4, hits give low values 1.02 | locus YER155C, strain BEM2 (second series), hits give low values 1.05 | locus YFR010W, strain ubp6, hits give low values 1.01 | locus YGL167C, strain pmr1, hits give low values 1.02 | locus YGL173C, strain kem1, hits give low values 1.03 | locus YGL227W, strain vid30, hits give low values 1.01 | locus YGL240W, strain doc1, hits give low values 1.01 | locus YGL253W, strain hxk2, hits give low values 1.02 | locus YHR013C, strain ard1, hits give low values 1.01 | locus YHR027C, strain rpn1, hits give low values 1.01 | locus YHR030C, strain SLT2, hits give low values 1 | locus YHR079C, strain IRE1, hits give low values 1 | locus YHR142W, strain chs7, hits give low values 1.04 | locus YJL092W, strain hpr5, hits give low values 1.03 | locus YJL095W, strain BCK1 (second series), hits give low values 1.01 | locus YJL095W, strain BCK1, hits give low values 1 | locus YJL115W, strain asf1, hits give low values 1.01 | locus YJL129C, strain trk1, hits give low values 1.01 | locus YJL154C, strain vps35, hits give low values 1.01 | locus YJL164C, strain tpk1, hits give low values 1.02 | locus YJL166W, strain qcr8, hits give low values 0.995 | locus YJR066W, strain TOR1, hits give low values 0.954 | locus YKL160W, strain elf1, hits give low values 1.02 | locus YKR026C, strain gcn3, hits give low values 1 | locus YKR091W, strain srl3, hits give low values 1 | locus YLL001W, strain dnm1, hits give low values 1.01 | locus YLL026W, hits give low values 1 | locus YLL041C, strain sdh2, hits give low values 0.995 | locus YLR027C, strain aat2, hits give low values 1.01 | locus YLR113W, strain HOG1, hits give low values 1 | locus YLR221C, strain rsa3, hits give low values 0.998 | locus YLR258W, strain gsy2, hits give low values 1.03 | locus YLR262C, strain YPT6 (second series), hits give low values 1.01 | locus YLR320W, strain mms22, hits give low values 1.01 | locus YLR342W, strain FKS1, hits give low values 1.02 | locus YLR357W, strain rsc2, hits give low values 1.01 | locus YLR370C, strain arc18, hits give low values 1.03 | locus YLR384C, strain iki3, hits give low values 1.02 | locus YML120C, strain ndi1, hits give low values 1.01 | locus YMR058W, strain fet3, hits give low values 1.03 | locus YMR125W, strain sto1, hits give low values 1.01 | locus YMR129W, hits give low values 1.02 | locus YMR205C, strain PFK2, hits give low values 1.02 | locus YMR231W, strain pep5, hits give low values 1.02 | locus YNL071W, strain lat1, hits give low values 1.02 | locus YNL183C, strain NPR1, hits give low values 0.943 | locus YNL209W, strain ssb2, hits give low values 1.03 | locus YNL248C, strain rpa49, hits give low values 1.03 | locus YNL322C, strain KRE1 (second series), hits give low values 1.02 | locus YNR049C, strain mso1, hits give low values 1.01 | locus YOR001W, strain rrp6, hits give low values 1.01 | locus YOR070C, strain gyp1, hits give low values 1.02 | locus YOR080W, strain dia2, hits give low values 1.01 | locus YOR083W, strain WHI5, hits give low values 0.981 | locus YOR106W, strain vam3, hits give low values 1.02 | locus YOR231W, strain MKK1, hits give low values 0.99 | locus YOR265W, strain rbl2, hits give low values 1.02 | locus YOR270C, strain vph1, hits give low values 1.03 | locus YOR290C, strain snf2, hits give low values 1.02 | locus YPL051W, strain arl3, hits give low values 1.02 | locus YPL078C, strain atp4, hits give low values 1.02 | locus YPL106C, strain sse1, hits give low values 0.994 | locus YPL240C, strain hsp82, hits give low values 0.999 | locus YPL256C, strain CLN2, hits give low values 0.991
